Source: PubChem BioAssay AID1159580 (chemical genetic matrix, 2015)
Hit rate of the full screen: of about 5,500 compounds, about 2,000 (36%) were called active. Inconclusive results (about 18%) are left out. Cut-off read from the data, not from the text of the source: active = normalized growth mostly below about 0.91 (no sharp cut-off); inconclusive = no clear call, values can overlap the other calls; inactive = mostly above about 0.92. Some of the results follow.

Experiment: chemical genetic growth profiling, strain panel (AID 1159580);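 note: tested at 20 µM; growth read once vehicle control cultures reached saturation at 30 °C; 1 = growth at the plate median or of vehicle wells; lower values mean less growth of the strain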
Details: growth OD

Measured: normalized growth

CCC(c1ccc(O)cc1)C(CC)c1ccc(O)cc1 (stereo not drawn)
active: S. cerevisiae deletion strains, locus YKL009W, strain mrt4, stronger effect = lower value 0.871 | S. cerevisiae deletion strains, locus YLL026W, stronger effect = lower value 0.862 | S. cerevisiae deletion strains, locus YLR027C, strain aat2, stronger effect = lower value 0.829 | S. cerevisiae deletion strains, locus YLR039C, strain RIC1, stronger effect = lower value 0.6 | S. cerevisiae deletion strains, locus YLR221C, strain rsa3, stronger effect = lower value 0.828 | S. cerevisiae deletion strains, locus YLR258W, strain gsy2, stronger effect = lower value 0.902 | S. cerevisiae deletion strains, locus YLR262C, strain YPT6 (second series), stronger effect = lower value 0.396 | S. cerevisiae deletion strains, locus YLR262C, strain YPT6, stronger effect = lower value 0.575 | S. cerevisiae deletion strains, locus YLR320W, strain mms22, stronger effect = lower value 0.868 | S. cerevisiae deletion strains, locus YML120C, strain ndi1, stronger effect = lower value 0.733 | S. cerevisiae deletion strains, locus YMR058W, strain fet3, stronger effect = lower value 0.864 | S. cerevisiae deletion strains, locus YMR205C, strain PFK2, stronger effect = lower value 0.844 | S. cerevisiae deletion strains, locus YMR307W, strain GAS1, stronger effect = lower value 0.592 | S. cerevisiae deletion strains, locus YNL071W, strain lat1, stronger effect = lower value 0.786 | S. cerevisiae deletion strains, locus YNL307C, strain MCK1, stronger effect = lower value 0.877 | S. cerevisiae deletion strains, locus YOR001W, strain rrp6, stronger effect = lower value 0.808 | S. cerevisiae deletion strains, locus YOR106W, strain vam3, stronger effect = lower value 0.804 | S. cerevisiae deletion strains, locus YOR184W, strain ser1, stronger effect = lower value 0.761 | S. cerevisiae deletion strains, locus YPL051W, strain arl3, stronger effect = lower value 0.849
inactive: S. cerevisiae deletion strains, locus YJR075W, strain HOC1, stronger effect = lower value 1.01 | S. cerevisiae deletion strains, locus YKL068W, stronger effect = lower value 0.99 | S. cerevisiae deletion strains, locus YKL085W, strain MDH1 (second series), stronger effect = lower value 0.984 | S. cerevisiae deletion strains, locus YKL085W, strain MDH1, stronger effect = lower value 0.984 | S. cerevisiae deletion strains, locus YKL160W, strain elf1, stronger effect = lower value 0.928 | S. cerevisiae deletion strains, locus YKL190W, strain CNB1, stronger effect = lower value 0.994 | S. cerevisiae deletion strains, locus YKR001C, strain vps1, stronger effect = lower value 0.99 | S. cerevisiae deletion strains, locus YKR026C, strain gcn3, stronger effect = lower value 0.982 | S. cerevisiae deletion strains, locus YKR091W, strain srl3, stronger effect = lower value 1 | S. cerevisiae deletion strains, locus YLL001W, strain dnm1, stronger effect = lower value 0.943 | S. cerevisiae deletion strains, locus YLL041C, strain sdh2, stronger effect = lower value 0.976 | S. cerevisiae deletion strains, locus YLR058C, strain SHM2, stronger effect = lower value 1 | S. cerevisiae deletion strains, locus YLR102C, strain apc9, stronger effect = lower value 1.01 | S. cerevisiae deletion strains, locus YLR268W, strain sec22, stronger effect = lower value 0.912 | S. cerevisiae deletion strains, locus YLR330W, strain CHS5, stronger effect = lower value 1.01 | S. cerevisiae deletion strains, locus YLR342W, strain FKS1 (second series), stronger effect = lower value 0.962 | S. cerevisiae deletion strains, locus YLR342W, strain FKS1, stronger effect = lower value 0.938 | S. cerevisiae deletion strains, locus YLR357W, strain rsc2, stronger effect = lower value 0.984 | S. cerevisiae deletion strains, locus YLR370C, strain arc18, stronger effect = lower value 0.993 | S. cerevisiae deletion strains, locus YLR371W, strain rom2, stronger effect = lower value 1.01 | S. cerevisiae deletion strains, locus YLR384C, strain iki3, stronger effect = lower value 1.01 | S. cerevisiae deletion strains, locus YLR418C, strain cdc73, stronger effect = lower value 0.871 | S. cerevisiae deletion strains, locus YML016C, strain PPZ1, stronger effect = lower value 0.996 | S. cerevisiae deletion strains, locus YML032C, strain rad52, stronger effect = lower value 0.935 | S. cerevisiae deletion strains, locus YML124C, strain tub3, stronger effect = lower value 1.01 | S. cerevisiae deletion strains, locus YMR078C, strain ctf18, stronger effect = lower value 0.994 | S. cerevisiae deletion strains, locus YMR125W, strain sto1, stronger effect = lower value 1.01 | S. cerevisiae deletion strains, locus YMR129W, stronger effect = lower value 0.957 | S. cerevisiae deletion strains, locus YMR223W, strain ubp8, stronger effect = lower value 0.94 | S. cerevisiae deletion strains, locus YMR231W, strain pep5, stronger effect = lower value 1.01 | S. cerevisiae deletion strains, locus YMR263W, strain SAP30, stronger effect = lower value 0.973 | S. cerevisiae deletion strains, locus YNL067W, strain RPL9B, stronger effect = lower value 0.956 | S. cerevisiae deletion strains, locus YNL128W, strain TEP1, stronger effect = lower value 1.02 | S. cerevisiae deletion strains, locus YNL153C, strain GIM3, stronger effect = lower value 0.982 | S. cerevisiae deletion strains, locus YNL209W, strain ssb2, stronger effect = lower value 0.976 | S. cerevisiae deletion strains, locus YNL233W, strain BNI4, stronger effect = lower value 0.974 | S. cerevisiae deletion strains, locus YNL248C, strain rpa49, stronger effect = lower value 0.942 | S. cerevisiae deletion strains, locus YNL250W, strain rad50, stronger effect = lower value 0.985 | S. cerevisiae deletion strains, locus YNL271C, strain bni1, stronger effect = lower value 0.985 | S. cerevisiae deletion strains, locus YNL298W, strain CLA4, stronger effect = lower value 0.912 | S. cerevisiae deletion strains, locus YNL322C, strain KRE1 (second series), stronger effect = lower value 0.985 | S. cerevisiae deletion strains, locus YNL322C, strain KRE1, stronger effect = lower value 1.01 | S. cerevisiae deletion strains, locus YNR049C, strain mso1, stronger effect = lower value 1 | S. cerevisiae deletion strains, locus YNR052C, strain pop2, stronger effect = lower value 0.938 | S. cerevisiae deletion strains, locus YOL006C, strain TOP1, stronger effect = lower value 0.769 | S. cerevisiae deletion strains, locus YOL012C, strain htz1 1.31 | S. cerevisiae deletion strains, locus YOL147C, strain pex11, stronger effect = lower value 0.997 | S. cerevisiae deletion strains, locus YOR061W, strain CKA2, stronger effect = lower value 0.984 | S. cerevisiae deletion strains, locus YOR069W, strain VPS5, stronger effect = lower value 0.999 | S. cerevisiae deletion strains, locus YOR070C, strain gyp1, stronger effect = lower value 0.942 | S. cerevisiae deletion strains, locus YOR080W, strain dia2, stronger effect = lower value 0.974 | S. cerevisiae deletion strains, locus YOR083W, strain WHI5, stronger effect = lower value 0.899 | S. cerevisiae deletion strains, locus YOR136W, strain idh2, stronger effect = lower value 0.996 | S. cerevisiae deletion strains, locus YOR144C, strain elg1, stronger effect = lower value 1.01 | S. cerevisiae deletion strains, locus YOR265W, strain rbl2, stronger effect = lower value 0.966 | S. cerevisiae deletion strains, locus YOR270C, strain vph1, stronger effect = lower value 0.792 | S. cerevisiae deletion strains, locus YOR290C, strain snf2, stronger effect = lower value 0.953 | S. cerevisiae deletion strains, locus YOR316C, strain cot1, stronger effect = lower value 1.01 | S. cerevisiae deletion strains, locus YPL055C, strain LGE1, stronger effect = lower value 0.979 | S. cerevisiae deletion strains, locus YPL078C, strain atp4, stronger effect = lower value 0.895 | S. cerevisiae deletion strains, locus YPL106C, strain sse1, stronger effect = lower value 0.93 | S. cerevisiae deletion strains, locus YPL240C, strain hsp82, stronger effect = lower value 0.971 | S. cerevisiae deletion strains, locus YPL241C, strain CIN2, stronger effect = lower value 0.998 | S. cerevisiae deletion strains, locus YPR119W, strain clb2, stronger effect = lower value 1 | S. cerevisiae deletion strains, locus YPR141C, strain kar3, stronger effect = lower value 0.994 | S. cerevisiae deletion strains, locus YPR163C, strain tif3, stronger effect = lower value 1.02 | S. cerevisiae deletion strains, locus YPR167C, strain met16, stronger effect = lower value 0.987 | S. cerevisiae deletion strains, strain wtn01, stronger effect = lower value 0.959 | S. cerevisiae strains, strain wild type, stronger effect = lower value 0.995
